Shown are actives, neighbours in structure and some others; about 8.8% of the full set was active somewhere.
KB-3-1 tox: qHTS assay for MDR1-selective chemotherapeutics: Primary screen using the parental adenocarcinoma cell KB-3-1. KB-3-1 viability, CellTiter-Glo ATP luminescence, 72 h. Potency, µM (top dose mostly 46.1 µM), hits mostly cytotoxic. 1.4% of 400,000 active; note: potency is the fitted concentration of half-maximal effect; nearly all actives have a fitted effect of over 60% in size
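Viability of parental KB-3-1 cells, measured by CellTiter-Glo luminescence, followed a 72 h incubation at 37 °C with pinned compounds in phenol-red-free DMEM containing 10% FBS.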
HT1080 IDH1KD tx: qHTS for induction of synthetic lethality in tumor cells producing 2HG: qHTS for the HT-1080-IDH1KD cell line. HT-1080 IDH1 knockdown viability, ATP luminescence, 48 h. Potency, µM (titrated, usually from 46.1 µM), inactives show top-dose activity, negative = toxicity, usual class: cytotoxic. 2% of 360,000 active. AID 686971, 2013;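 note: potency is the fitted concentration of half-maximal effect; 0% = DMSO wells and -100% = cell-free medium wells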
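Using the IDH1-knockdown HT-1080 line run in the same batch and compound series as the NT line, viability after 48 h at 37 °C was determined by CellTiter-Glo luminescence and expressed as % activity.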
KB-V1 cytotox: qHTS assay for MDR1-selective chemotherapeutics: Primary screen using the drug-selected MDR subline cells KB-V1 | KB-V1 MDR cells viability, CellTiter-Glo, 72 h | Potency, µM (doses to about 46.1 µM), usual class: cytotoxic | 3.4% of 400,000 active | AID 1347076, 2019; note: potency is the fitted concentration of half-maximal effect; nearly all actives have a fitted effect of over 60% in size
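Cells of the MDR subline KB-V1 are plated, dosed with compound at multiple concentrations, and incubated 72 h at 37 degrees C; CellTiter-Glo is then added and luminescence read after 10 min.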
IL1B secr inh: qHTS for Inhibitors of Inflammasome Signaling: IL-1-beta AlphaLISA Primary Screen. THP-1 LPS/ATP IL-1B secretion, AlphaLISA, 16 h; active compounds read low. activity change, % at 57.5 µM. 4.7% of 360,000 active. AID 743279, 2014; in the data active = activity change below about -50%; inconclusive = mostly about -30% to -49%
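THP-1 cells pretreated 1 hr with compounds (up to 57.5 uM final), then stimulated with LPS (250 ng/mL final) plus ATP (1.25 mM final); secreted IL-1B measured by AlphaLISA after 16 hr, decreased signal indicating inhibition.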
HT1080-NT tox: qHTS for induction of synthetic lethality in tumor cells producing 2HG: qHTS for the HT-1080-NT fibrosarcoma cell line; HT-1080-NT fibrosarcoma viability, CellTiter-Glo ATP luminescence, 48 h; Potency, µM (doses to about 46.1 µM), for the others: at the top dose activity, negative = less viability, hits mostly cytotoxic; 1.6% of 360,000 active;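 note: NT is the 2HG producing partner of a matched IDH1 knockdown line; potency is the fitted concentration of half-maximal effect; 0% = DMSO-treated cells and -100% = media-only wells without cells; nearly all actives have a fitted effect of over 55% in size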
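Viability by CellTiter-Glo luminescence after 48 h compound exposure at 37C of HT-1080-NT cells (750/well, RPMI, 5% FBS). % activity scaled between DMSO wells and medium-only wells, then curve-fitted and categorized by curve class.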
Numbers without * were called inactive; i = inactive; u = inconclusive; x = not tested or not shown; [ ] = dose if it differs, or a comment. Unless noted, calls come from the whole dose curve; as a rule, active = well fitted curve in the direction sought with a large enough effect; inconclusive = small, poorly fitted or top-dose-only effect, or another doubt; inactive = no such curve, though single readings can be large; an effect the other way counts as inactive or inconclusive. Unless noted, % is set by controls: 0 for no effect and ±100 for the full control effect.

SMILES	KB-3-1 tox	HT1080 IDH1KD tx	KB-V1 cytotox	IL1B secr inh	HT1080-NT tox
Cc1ccc(N2NC3(CCN(C(N)=O)CC3)NC2=O)cc1	i	6.51µM*	i	9.0	5.8µM*
CCCSc1cc(NCCOC(=O)CCC)c([N+](=O)[O-])c2nonc12	i	u	i	-19.1	-2.2%
CCCCc1ccc(NC(=O)CSc2nc(=O)n(CCN(CC)CC)c3c2CCCC3)cc1	u	u	25.9µM*	-78.2*	u
CC(=O)c1ccc(N2CCN(C(=O)CCC(=O)Nc3ccc4nc(N5CCN(C)CC5)cc(C)c4c3)CC2)cc1	i	23.1µM*	i	-18.7	-27.1%
N=C(c1cccc([N+](=O)[O-])c1)N1CCCCCC1	i	7.3%	u	1.9	8.0%
COC(=O)c1c(N)n(-c2ccc(NC(C)=O)cc2)c2nc3ccccc3nc12	i	9.7%[9.24 µM]	i	-52.2*	9.3%
Cc1ccc(CNC(=O)CCn2nc(-c3ccc(Cl)cc3)ccc2=O)cc1	i	-14.2%	23.1µM*	-28.3	1.5%
CC(=O)Nc1ccc(N2CCN(C(=O)c3cccs3)CC2)cc1	i	14.5%	i	-15.8	19.1%
C/C(=N\N=C(N)N)c1ccc(Cl)cc1Cl	u	20.6µM*	u	-92.5*	13µM*
Cc1ccc2c(c1)c1ncnc(N3CCN(c4ccccc4)CC3)c1n2C	i	1.4%[9.24 µM]	u	16.4	0.7%
CCOC(=O)C1CCN(S(=O)(=O)c2ccc(Cl)cc2)CC1	i	-4.3%	i	-1.5	6.5%
Cc1ccc(-n2nc3c(N4CCC(C(=O)NCc5ccc(C)o5)CC4)nnc(C)c3c2C)cc1	u	18.4µM*	i	-0.9	20.6µM*
CC(C(=O)Nc1ccc([N+](=O)[O-])cc1)N1CCN(C/C=C/c2ccccc2)CC1 (configuration not stated)	i	-13.5%	u	-77.2*	-4.9%
O=C(Nc1ccc2oc(-c3ccccc3)nc2c1)c1ccco1	i	-5.4%	23.1µM*	5.9	12.9%
CC(C)CC(=O)C1CCCN(C(=O)c2ccc3oc(Cc4ccccc4)nc3c2)C1 (configuration not stated)	u	-22.2%	i	-52.0*	-3.3%
COc1ccc(NC(=S)NCc2ccccc2Cl)c(OC)c1	i	-1.4%	u	-19.9	-16.1%
CC(=O)O[C@]1(C(C)=O)CCC2C3C=C(C)C4=CC(=O)CC[C@]4(C)C3CC[C@@]21C (some centres not stated)	i	-1.8%	i	u	-8.2%
CCOC(=O)c1ccc(NC(=O)c2nc[nH]c2C(=O)N[C@@H](Cc2ccccc2)C(=O)OC(C)(C)C)cc1	13µM*	2.8%	i	-73.1*	-6.3%
O=Cc1c(-c2ccc(Cl)cc2)oc2ccc(O)cc12	u	1.0%	u	-55.5*	-3.1%
O=C(c1ccc(Cl)cc1)C1CCCN(Cc2ccc(Oc3ncccn3)cc2)C1 (configuration not stated)	i	-1.1%	i	-2.9	-3.2%
COc1cccc(-c2cc(C(=O)N3CCCCC3C)no2)c1 (configuration not stated)	i	5.1%	i	23.4	19.0%
CCCCC1C(=O)N(c2ccccc2)N(c2ccc(O)cc2)C1=O (configuration not stated)	i	9.4%	i	-109.0*	u
Cc1cc(C(=O)CC#N)c(C)n1-c1ccc(OC(F)F)cc1	u	-18.0%	u	0.3	-4.7%
CC1(C)CC(=O)c2c(O)cc(OCC(=O)N3CCN(c4ccc(F)cc4)CC3)cc2O1	i	-5.3%	u	-54.8*	-0.1%
CCOC(=O)C1CCN(C(=O)c2ccc3c(c2)C(=O)N(c2ccccc2C)C3=O)CC1	i	16.3%	i	15.4	7.4%
SMILES	KB-3-1 tox	HT1080 IDH1KD tx	KB-V1 cytotox	IL1B secr inh	HT1080-NT tox
CC1(C)N=C(N)NC(Nc2ccccc2)=N1	i	u	i	19.7	8.2µM*
CCOP(=O)(OCC)C(Nc1ccccc1)c1cccnc1 (configuration not stated)	i	15.3%	i	19.3	0.3%
Cc1ccc(OC/C(=N\O)C(C)(C)C)c([N+](=O)[O-])c1	i	-19.8%	i	-82.3*	-4.4%
Cc1cccc(OCc2occc2C(=O)Nc2cccc(-n3cnnn3)c2)c1	i	-13.6%	i	58.4	-28.4%
CC(=O)NC(C)(c1ccccc1)c1nc(-c2cccc(C#N)c2)cs1 (configuration not stated)	i	6.7%	i	-17.8	1.0%
CCC(CC)C(=O)c1c[nH]c(C(=O)NCc2ccccn2)c1	i	0.6%	u	-59.4*	-1.4%
Cc1ccc(C(C)C)c(OCc2ccc(C(=O)N/N=C/c3cccc(O)c3O)cc2)c1	i	u	i	74.4	9.2µM*
CCn1c2ccccc2c2cc(CN3CCN(S(C)(=O)=O)CC3)ccc21	i	-20.7%	3.26µM*	-9.4	-5.0%
O=C(NC1(Cc2ccccc2)CCN(CCCc2ccccc2)C1=O)c1ccccc1 (configuration not stated)	i	-18.7%	i	-18.1	-6.9%
O=C1CCNCCN1[C@H](CO)c1ccccc1	i	5.8%	i	12.6	3.1%
Cc1[nH]n(-c2ccccc2)c(=O)c1/C=N/N1C(=O)c2cccc3cccc(c23)C1=O	u	u	7.31µM*	82.8	u
Cc1cccc2cc3c(nc12)SC(=NCC1CCCO1)N(Cc1ccco1)C3 (configuration not stated)	i	10.3µM*	i	-100.0*	5.8µM*
CCOC(=O)c1c(-c2cccs2)csc1NC(=O)C(C)(C)C	i	-3.1%	14.6µM*	17.6	1.5%
Cc1ccccc1NC(=O)OCc1cccnc1Oc1ccc(Cl)cc1	i	u	i	-79.4*	-17.9%
Cc1cc(C)c2c(N)c(S(=O)c3ccc(C(C)(C)C)cc3)sc2n1 (configuration not stated)	i	-13.1%	i	-67.0*	-27.7%
c1ccc2c(NCCc3c[nH]c4ccccc34)c3ccccc3nc2c1	i	u	i	-56.6*	u
COc1ccccc1N(C)S(=O)(=O)c1ccc(C)c(C(=O)Nc2nccs2)c1	i	1.8%	u	-10.7	7.9%
CCOC(=O)c1c(NC(=O)C2CCCO2)sc2c1CCC2 (configuration not stated)	i	1.7%	i	-10.1	-0.5%
Cc1ccc(NC(=O)CSc2nc3ccccc3n2CC(=O)N2CCC(C)CC2)cc1C	i	x	i	x	x
